Several values for one entry are separate records, joined by “and”; a condition that tells them apart may be missing. Equal values may be shown once. Inconclusive results are not listed. The source holds several records for some structures; these can differ, active in one and inactive in another. Activity calls are given as the source filed them. How the source made its calls: active means hit-call score of the fitted dose curve at least 0.9, where 1 is the maximum; inconclusive means response in the unintended direction; inactive means score below 0.9.
Target: Tyrosine-protein phosphatase non-receptor type 14 (Homo sapiens) (UniProt Q15678)
Experiment: NVS_ENZ_hPTPN14: NovaScreen (NVS) Enzymatic Assay for human Protein Tyrosine Phosphatase Non-receptor Type 14 (PTPN14) (AID 2283206)
Summary of the method: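 Fluorescent substrate turnover by recombinant human PTPN14 was measured 0.5 h after compound addition, with substrate and product separated by mobility shift. Single-point screening at 25 uM, then concentration-response up to 50 uM for chemicals meeting threshold (e.g., 30% inhibition).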

Structure (SMILES)	outcome	AC50
CC(C)CCCCCCc1ccc(O)cc1	inactive	
S=C(S)NCCNC(=S)S.[Mn+2].[S-]C([S-])=NCCN=C([S-])[S-].[Zn+2]		25 µM (active)
S=C([S-])NCCNC(=S)[S-].[Mn+2]		13.8 µM (active)

Target: human Protein Tyrosine Phosphatase Non-receptor Type 4 (PTPN4), PTPN4 (gene 5775) (UniProt P29074)
Experiment: NVS_ENZ_hPTPN4: NovaScreen (NVS) Enzymatic Assay for human Protein Tyrosine Phosphatase Non-receptor Type 4 (PTPN4) (AID 2283208)
Summary of the method: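 Screened in duplicate at 25 uM, with hits then titrated to a top concentration of 50 uM. Recombinant Sf9-derived PTPN4 turnover was read by fluorescence with electrophoretic separation, 1.33 h after compound addition. DMSO served as baseline.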

Chain of human Protein Tyrosine Phosphatase Non-receptor Type 4 (PTPN4), PTPN4 (gene 5775) (P29074 whole entry, looked up): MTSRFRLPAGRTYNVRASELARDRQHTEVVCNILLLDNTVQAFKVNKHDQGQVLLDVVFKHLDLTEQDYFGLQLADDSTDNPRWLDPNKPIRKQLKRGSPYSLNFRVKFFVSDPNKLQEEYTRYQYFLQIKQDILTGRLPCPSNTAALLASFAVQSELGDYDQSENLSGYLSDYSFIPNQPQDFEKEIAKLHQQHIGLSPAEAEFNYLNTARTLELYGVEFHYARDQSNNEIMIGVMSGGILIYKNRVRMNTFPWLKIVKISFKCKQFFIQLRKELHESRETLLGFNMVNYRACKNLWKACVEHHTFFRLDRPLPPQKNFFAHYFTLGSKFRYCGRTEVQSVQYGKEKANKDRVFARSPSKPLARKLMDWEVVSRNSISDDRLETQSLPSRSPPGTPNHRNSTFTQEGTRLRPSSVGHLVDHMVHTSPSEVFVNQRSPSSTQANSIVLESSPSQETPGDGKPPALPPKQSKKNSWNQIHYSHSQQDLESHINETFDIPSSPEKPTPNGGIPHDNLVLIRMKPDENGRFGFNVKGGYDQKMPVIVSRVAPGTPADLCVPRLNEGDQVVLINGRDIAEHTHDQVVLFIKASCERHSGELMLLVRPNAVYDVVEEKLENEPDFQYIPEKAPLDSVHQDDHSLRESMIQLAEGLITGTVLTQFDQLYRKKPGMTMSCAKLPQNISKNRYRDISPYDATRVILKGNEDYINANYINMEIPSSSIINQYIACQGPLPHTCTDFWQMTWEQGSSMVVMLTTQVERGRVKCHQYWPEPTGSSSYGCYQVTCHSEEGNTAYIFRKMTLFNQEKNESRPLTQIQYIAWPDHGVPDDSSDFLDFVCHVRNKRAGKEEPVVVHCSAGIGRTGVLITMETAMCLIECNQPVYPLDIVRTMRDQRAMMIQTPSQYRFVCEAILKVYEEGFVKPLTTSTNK

Structure (SMILES)	outcome	AC50
CCCN(CCC)c1c([N+](=O)[O-])cc(C(F)(F)F)c(N)c1[N+](=O)[O-]	inactive	
c1ccc(Nc2ccccc2)cc1	inactive	
CSC(=O)c1cccc2nnsc12	inactive	
O=C(O)C1(C(=O)Nc2ccc(Cl)cc2Cl)CC1		3.23 µM (active)
S=C(S)NCCNC(=S)S.[Mn+2].[S-]C([S-])=NCCN=C([S-])[S-].[Zn+2]		183 nM (active) and 38.9 nM (active)
COc1nc(C)nc(NC(=O)NS(=O)(=O)c2ccccc2OCCCl)n1	inactive	
S=C([S-])NCCNC(=S)[S-].[Mn+2]		0.0035 µM (active)
CCC(C)OC(=O)N1CCCCC1CCO (centres undefined)	inactive	

Target: human Protein Tyrosine Phosphatase Non-receptor Type 9 (PTPN9), PTPN9 (gene 5780) (UniProt P43378)
Experiment: NVS_ENZ_hPTPN9: NovaScreen (NVS) Enzymatic Assay for human Protein Tyrosine Phosphatase Non-receptor Type 9 (PTPN9) (AID 2283209)
Summary of the method: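 Sf9-expressed enzyme in a cell-free assay, fluorescence read 1.33 h after dosing with mobility-shift separation of substrate and product. Tested at 25 uM in duplicate, then up to 50 uM; signal loss versus DMSO.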

Chain of human Protein Tyrosine Phosphatase Non-receptor Type 9 (PTPN9), PTPN9 (gene 5780) (P43378 whole entry, looked up): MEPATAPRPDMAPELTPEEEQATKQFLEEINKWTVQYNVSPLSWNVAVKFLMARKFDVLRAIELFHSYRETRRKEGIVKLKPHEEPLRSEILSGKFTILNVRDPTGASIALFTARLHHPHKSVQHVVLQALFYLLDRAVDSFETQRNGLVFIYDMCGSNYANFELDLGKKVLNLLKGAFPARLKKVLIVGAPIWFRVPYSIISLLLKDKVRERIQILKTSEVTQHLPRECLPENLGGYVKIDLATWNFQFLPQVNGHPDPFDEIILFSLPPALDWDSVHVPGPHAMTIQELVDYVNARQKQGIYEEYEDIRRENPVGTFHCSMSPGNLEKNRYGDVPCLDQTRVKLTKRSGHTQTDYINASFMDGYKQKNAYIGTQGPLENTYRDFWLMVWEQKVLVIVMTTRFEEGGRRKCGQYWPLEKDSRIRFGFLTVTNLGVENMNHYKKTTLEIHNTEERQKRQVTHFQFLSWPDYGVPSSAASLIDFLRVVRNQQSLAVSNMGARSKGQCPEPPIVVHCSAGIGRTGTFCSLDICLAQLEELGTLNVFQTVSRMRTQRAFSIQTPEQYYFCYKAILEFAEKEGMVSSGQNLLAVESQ

Structure (SMILES)	AC50	outcome
CCCN(CCC)c1c([N+](=O)[O-])cc(C(F)(F)F)c(N)c1[N+](=O)[O-]	19.9 µM (active)	
CC(C)CCCCCCc1ccc(O)cc1		inactive
O=C(O)C1(C(=O)Nc2ccc(Cl)cc2Cl)CC1	4.28 µM (active)	
S=C(S)NCCNC(=S)S.[Mn+2].[S-]C([S-])=NCCN=C([S-])[S-].[Zn+2]	419 nM (active) and 26.1 nM (active)	
COc1nc(C)nc(NC(=O)NS(=O)(=O)c2ccccc2OCCCl)n1		inactive
S=C([S-])NCCNC(=S)[S-].[Mn+2]	0.00231 µM (active)	
CCC(C)OC(=O)N1CCCCC1CCO (centres undefined)		inactive

Target: human Protein Tyrosine Phosphatase Non-receptor Type 6 (PTPN6), PTPN6 (gene 5777) (UniProt P29350)
Experiment: NVS_ENZ_hPTPN6: NovaScreen (NVS) Enzymatic Assay for human Protein Tyrosine Phosphatase Non-receptor Type 6 (PTPN6) (AID 2283210)
Summary of the method: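 Recombinant human PTPN6 from SF9 cells, enzyme activity followed by fluorescence after mobility-shift separation of substrate and product at 1.33 h. Chemicals first tested at a single 25 uM in duplicate, then confirmed across concentration series; loss of signal relative to DMSO.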

Chain of human Protein Tyrosine Phosphatase Non-receptor Type 6 (PTPN6), PTPN6 (gene 5777) (P29350 whole entry, looked up): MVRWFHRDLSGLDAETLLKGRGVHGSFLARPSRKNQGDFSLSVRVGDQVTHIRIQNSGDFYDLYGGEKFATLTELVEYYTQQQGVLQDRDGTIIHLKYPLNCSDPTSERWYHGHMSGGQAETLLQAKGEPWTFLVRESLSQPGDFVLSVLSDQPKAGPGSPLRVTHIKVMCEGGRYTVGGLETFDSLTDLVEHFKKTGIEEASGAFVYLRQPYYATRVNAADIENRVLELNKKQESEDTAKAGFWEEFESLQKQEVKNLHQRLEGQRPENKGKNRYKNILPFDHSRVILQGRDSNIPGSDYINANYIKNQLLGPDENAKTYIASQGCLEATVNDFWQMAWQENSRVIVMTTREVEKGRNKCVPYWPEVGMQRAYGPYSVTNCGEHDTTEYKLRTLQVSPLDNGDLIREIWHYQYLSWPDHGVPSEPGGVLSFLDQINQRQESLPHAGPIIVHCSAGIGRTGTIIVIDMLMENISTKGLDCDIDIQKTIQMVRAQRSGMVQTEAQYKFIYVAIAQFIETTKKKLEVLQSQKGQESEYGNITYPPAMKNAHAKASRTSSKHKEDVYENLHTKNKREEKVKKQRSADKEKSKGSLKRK

Structure (SMILES)	outcome	AC50
CCCN(CCC)c1c([N+](=O)[O-])cc(C(F)(F)F)c(N)c1[N+](=O)[O-]	inactive	
S=C(S)NCCNC(=S)S.[Mn+2].[S-]C([S-])=NCCN=C([S-])[S-].[Zn+2]		3.57 µM (active) and 30.5 µM (active)
S=C([S-])NCCNC(=S)[S-].[Mn+2]		34.7 µM (active)

Target: human Protein Tyrosine Phosphatase Receptor Type B (PTPRB), PTPRB (gene 5787) (UniProt P23467)
Experiment: NVS_ENZ_hPTPRB: NovaScreen (NVS) Enzymatic Assay for human Protein Tyrosine Phosphatase Receptor Type B (PTPRB) (AID 2283211)
Summary of the method: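 Recombinant human PTPRB with a fluorescent substrate, product separated by electrophoretic mobility shift; read 1 h after dosing. Primary screen in duplicate at 25 uM; actives then retested in concentration series; loss of signal versus DMSO.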

Chain of human Protein Tyrosine Phosphatase Receptor Type B (PTPRB), PTPRB (gene 5787) (P23467 whole entry, looked up): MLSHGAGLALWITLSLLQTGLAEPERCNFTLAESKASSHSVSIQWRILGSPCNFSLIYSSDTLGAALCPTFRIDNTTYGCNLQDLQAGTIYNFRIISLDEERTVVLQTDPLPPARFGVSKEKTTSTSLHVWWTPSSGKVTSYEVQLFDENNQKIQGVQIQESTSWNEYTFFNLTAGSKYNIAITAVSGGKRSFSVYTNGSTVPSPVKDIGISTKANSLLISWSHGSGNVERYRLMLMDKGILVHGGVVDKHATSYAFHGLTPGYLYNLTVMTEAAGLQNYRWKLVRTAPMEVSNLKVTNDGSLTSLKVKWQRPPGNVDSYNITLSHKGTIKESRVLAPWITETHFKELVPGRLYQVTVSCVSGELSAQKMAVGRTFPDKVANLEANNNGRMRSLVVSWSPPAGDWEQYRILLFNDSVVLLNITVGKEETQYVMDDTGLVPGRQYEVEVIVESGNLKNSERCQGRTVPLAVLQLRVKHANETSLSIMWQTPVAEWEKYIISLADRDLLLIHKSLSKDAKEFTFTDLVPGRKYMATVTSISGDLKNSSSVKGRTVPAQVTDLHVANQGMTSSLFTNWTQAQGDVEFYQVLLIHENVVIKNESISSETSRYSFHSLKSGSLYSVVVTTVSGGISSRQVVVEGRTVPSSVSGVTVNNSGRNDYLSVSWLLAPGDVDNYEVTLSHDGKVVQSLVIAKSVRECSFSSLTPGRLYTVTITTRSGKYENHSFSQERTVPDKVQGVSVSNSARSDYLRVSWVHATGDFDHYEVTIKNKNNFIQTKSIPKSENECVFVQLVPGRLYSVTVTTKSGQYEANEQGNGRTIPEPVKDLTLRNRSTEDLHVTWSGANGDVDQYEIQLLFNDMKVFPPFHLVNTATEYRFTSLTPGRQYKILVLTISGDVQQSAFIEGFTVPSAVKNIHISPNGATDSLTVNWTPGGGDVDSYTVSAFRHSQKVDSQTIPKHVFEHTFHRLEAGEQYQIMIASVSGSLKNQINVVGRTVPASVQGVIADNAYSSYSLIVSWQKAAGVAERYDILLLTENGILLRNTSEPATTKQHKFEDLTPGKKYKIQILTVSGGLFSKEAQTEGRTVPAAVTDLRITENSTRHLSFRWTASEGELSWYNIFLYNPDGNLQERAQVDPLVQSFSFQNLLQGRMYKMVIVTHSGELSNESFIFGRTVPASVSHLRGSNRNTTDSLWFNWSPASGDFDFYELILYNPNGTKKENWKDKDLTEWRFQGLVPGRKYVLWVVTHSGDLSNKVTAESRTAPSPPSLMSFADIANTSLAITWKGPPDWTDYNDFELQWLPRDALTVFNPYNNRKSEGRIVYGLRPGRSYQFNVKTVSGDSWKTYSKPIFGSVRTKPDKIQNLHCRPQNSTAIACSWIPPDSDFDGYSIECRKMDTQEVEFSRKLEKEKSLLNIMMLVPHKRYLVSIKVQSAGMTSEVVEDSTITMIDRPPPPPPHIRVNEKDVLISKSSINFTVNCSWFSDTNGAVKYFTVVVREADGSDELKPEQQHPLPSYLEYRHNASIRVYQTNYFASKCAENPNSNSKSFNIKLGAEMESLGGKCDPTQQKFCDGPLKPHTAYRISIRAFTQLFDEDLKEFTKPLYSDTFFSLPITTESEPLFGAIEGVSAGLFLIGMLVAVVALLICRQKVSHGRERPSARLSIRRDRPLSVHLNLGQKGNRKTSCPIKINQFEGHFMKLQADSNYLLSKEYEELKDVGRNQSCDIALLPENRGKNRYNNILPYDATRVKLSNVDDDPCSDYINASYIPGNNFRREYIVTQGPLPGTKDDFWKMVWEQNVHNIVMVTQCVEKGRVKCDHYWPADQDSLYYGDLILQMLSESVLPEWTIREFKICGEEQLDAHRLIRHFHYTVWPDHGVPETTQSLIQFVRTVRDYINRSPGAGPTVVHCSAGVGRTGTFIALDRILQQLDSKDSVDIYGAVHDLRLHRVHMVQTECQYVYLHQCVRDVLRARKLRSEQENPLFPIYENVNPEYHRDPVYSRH

Structure (SMILES)	outcome	AC50
COC(=O)c1ccccc1S(=O)(=O)NC(=O)Nc1nc(OC(F)F)cc(OC(F)F)n1	inactive	
CC(C)(c1ccc(O)cc1)c1ccc(O)cc1	inactive	
S=C(S)NCCNC(=S)S.[Mn+2].[S-]C([S-])=NCCN=C([S-])[S-].[Zn+2]		22.4 nM (active) and 4.12 µM (active)
CCNc1nc(N)nc(Cl)n1	inactive	
S=C([S-])NCCNC(=S)[S-].[Mn+2]		465 nM (active)
CCCN(CCC)C(=O)SCC	inactive	

Target: human Protein Tyrosine Phosphatase Receptor Type F (PTPRF), PTPRF (gene 5792) (UniProt P10586)
Experiment: NVS_ENZ_hPTPRF: NovaScreen (NVS) Enzymatic Assay for human Protein Tyrosine Phosphatase Receptor Type F (PTPRF) (AID 2283213)
Summary of the method: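 Cell-free fluorescence enzyme assay with recombinant protein and substrate; product separated by electrophoretic mobility shift. Read 1 h after dosing, single 25 uM duplicate screen, then concentration-response up to 50 uM; loss of signal vs DMSO.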

Structure (SMILES)	outcome	AC50
CC(C)CCCCCCc1ccc(O)cc1	inactive	
O=C(O)C1(C(=O)Nc2ccc(Cl)cc2Cl)CC1	inactive	
CN(C)C(=O)Nc1ccc(Cl)c(Cl)c1	inactive	
S=C(S)NCCNC(=S)S.[Mn+2].[S-]C([S-])=NCCN=C([S-])[S-].[Zn+2]	inactive	1.38 µM (active) and 1.98 µM (active)
N#CSCSc1nc2ccccc2s1	inactive	
S=C([S-])NCCNC(=S)[S-].[Mn+2]		6.35 µM (active)
CCCOC(=O)NCCCN(C)C	inactive	

Target: human Rho Associated Coiled-coil Containing Protein Kinase 1 (ROCK1), ROCK1 (gene 6093) (UniProt Q13464)
Experiment: NVS_ENZ_hROCK1: NovaScreen (NVS) Enzymatic Assay for human Rho Associated Coiled-coil Containing Protein Kinase 1 (ROCK1) (AID 2283214)
Summary of the method: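 Compounds first run in duplicate at 25 uM against recombinant human ROCK1, then followed in concentration series. Kinase activity was read 1 h post-dosing by fluorescence with mobility-shift separation, as signal loss relative to DMSO.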

Structure (SMILES)	outcome
CC(C)CCCCCCc1ccc(O)cc1	inactive
CSC(=O)c1cccc2nnsc12	inactive
CC(C)(c1ccc(O)cc1)c1ccc(O)cc1	inactive
S=C(S)NCCNC(=S)S.[Mn+2].[S-]C([S-])=NCCN=C([S-])[S-].[Zn+2]	inactive

Target: human Protein Tyrosine Phosphatase Receptor Type M (PTPRM), PTPRM (gene 5797) (UniProt P28827)
Experiment: NVS_ENZ_hPTPRM: NovaScreen (NVS) Enzymatic Assay for human Protein Tyrosine Phosphatase Receptor Type M (PTPRM) (AID 2283215)
Summary of the method: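 Read-out is fluorescence after electrophoretic separation of substrate and product, taken 1.33 h post-dosing with recombinant enzyme. Compounds screened at 25 uM in duplicate, then concentration series for actives; activity as signal loss relative to DMSO.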

Structure (SMILES)	outcome	AC50
CCCN(CCC)c1c([N+](=O)[O-])cc(C(F)(F)F)c(N)c1[N+](=O)[O-]	inactive	
CC(C)CCCCCCc1ccc(O)cc1	inactive	
O=C(O)C1(C(=O)Nc2ccc(Cl)cc2Cl)CC1		12.4 µM (active)
Oc1ccc(C(c2ccc(O)cc2)C(Cl)(Cl)Cl)cc1		46.5 µM (active)
COc1nc(C)nc(NC(=O)NS(=O)(=O)c2ccccc2OCCCl)n1	inactive	
S=C([S-])NCCNC(=S)[S-].[Mn+2]		8.13 µM (active)
O=C(Nc1ccc([N+](=O)[O-])cc1Cl)c1cc(Cl)ccc1O	inactive	

Target: human Sirtuin 2 (SIRT2), SIRT2 (gene 22933) (UniProt Q8IXJ6)
Experiment: NVS_ENZ_hSIRT2: NovaScreen (NVS) Enzymatic Assay for human Sirtuin 2 (SIRT2) (AID 2283217)
Summary of the method: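 Single-point duplicate screen at 25 uM, then concentration-response (max 50 uM) for chemicals passing threshold. Enzyme activity of recombinant human SIRT2 measured after 1 hr by fluorescence with mobility-shift separation of product; DMSO baseline.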

Chain of human Sirtuin 2 (SIRT2), SIRT2 (gene 22933) (Q8IXJ6 whole entry, looked up): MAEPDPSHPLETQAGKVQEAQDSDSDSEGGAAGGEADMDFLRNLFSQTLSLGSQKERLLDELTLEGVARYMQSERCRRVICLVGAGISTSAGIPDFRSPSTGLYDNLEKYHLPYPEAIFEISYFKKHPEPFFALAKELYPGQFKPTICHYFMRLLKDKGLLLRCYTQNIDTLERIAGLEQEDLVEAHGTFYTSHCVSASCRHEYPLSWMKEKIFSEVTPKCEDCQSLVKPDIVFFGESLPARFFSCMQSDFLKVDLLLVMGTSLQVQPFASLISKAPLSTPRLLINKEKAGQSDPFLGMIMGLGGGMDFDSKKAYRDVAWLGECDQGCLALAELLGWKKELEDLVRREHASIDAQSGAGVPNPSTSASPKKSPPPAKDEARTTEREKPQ

Structure (SMILES)	outcome	AC50
O=C(O)c1ccccc1	inactive	
Cc1nn(C)c(Oc2ccccc2)c1C=NOCc1ccc(C(=O)OC(C)(C)C)cc1		6.6 µM (active)
Oc1ccc(C(c2ccc(O)cc2)C(Cl)(Cl)Cl)cc1		17 µM (active)
S=C(S)NCCNC(=S)S.[Mn+2].[S-]C([S-])=NCCN=C([S-])[S-].[Zn+2]	inactive	4.58 µM (active)
C=CCOC(Cn1ccnc1)c1ccc(Cl)cc1Cl (centres undefined)		15.1 µM (active)
S=C([S-])NCCNC(=S)[S-].[Mn+2]		14.1 µM (active)
CC1(C)C(C=C(Cl)Cl)C1C(=O)OCc1cccc(Oc2ccccc2)c1 (centres undefined)	inactive	

— PubChem BioAssay (EPA / NIEHS)
